Measurements: the supplement of paper PMC10849652
The full data set covers some 7,900 targets. This sample favours those with a hit. About 0.6% of all pairs of compound and target were hits.

Key:
Experiment in all cases: log2 fold change, soluble protein after heating vs DMSO (PISA); higher = thermal stabilisation; K562 cells, 10 uM, 30 min; active = over 0.2 and 3.5 SD of the protein, either way, in both replicates (recomputed)
erlotinib = compound: C#Cc1cccc(Nc2ncnc3cc(OCCOC)c(OCCOC)cc23)c1 [erlotinib]
Method in brief: (§1)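 K562 cells at 2×10^6 cells/mL were treated with 10 μM compound for 30 min. Aliquots were heated for 3 min across 48°C-58°C, pooled, and extracted in PBS with 0.5% NP-40 at 4°C; soluble protein was the supernatant after 21,000xg for 90 min. Soluble protein was quantified by TMTpro 16plex LC-MS/MS with channel sums equalised, and reported as log2 fold change in thermal stability against DMSO controls, with values from duplicates.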

[1] = compound: C/C(=N\NC(=O)C1=CC(=CC=C1)S(=O)(=O)N2CCOCC2)/C3=C(C=CC(=C3)Cl)O
Method in brief: as §1

[2] = compound: C1=CC(=C(C=C1Cl)C2=NC3=NC=CN=C3C(=N2)NC4=CC=NC=C4)F
Method in brief: as §1

[3] = compound: C1=CC(=CC=C1C2=NC3=C(N2)C=C(C=C3)C(=O)N)OC4=CC=C(C=C4)Cl
Method in brief: as §1

[4] = compound: C1=CC2=C(C=CC(=C2)/C=C\3/C(=O)NC(=NCC4=CC=CS4)S3)N=C1
Method in brief: as §1

[5] = compound: C1=CC2=NC=CN=C2C=C1/C=C/3\C(=O)NC(=O)S3
Method in brief: as §1

[6] = compound: C1=CC=C(C=C1)C2=NC(=C(N2)C3=CC=NC=C3)C4=CC(=C(C=C4)Cl)O
Method in brief: as §1

[7] = compound: C1=CC=C2C(=C1)C3=NNC4=CC=CC(=C43)C2=O
Method in brief: as §1

[8] = compound: C1CCN(C1)C(=O)NC2=CC=CC(=C2)NC3=NC=C(C(=N3)NCCC4=CN=CN4)Br
Method in brief: as §1

[9] = compound: C1CN(CCC1(CC2=CC=C(C=C2)Cl)N)C3=NC=NC4=C3C=CN4
Method in brief: as §1

IRAK-1-4 Inhibitor I = compound: C1COCCN1CCN2C3=CC=CC=C3N=C2NC(=O)C4=CC(=CC=C4)[N+](=O)[O-] [IRAK-1-4 Inhibitor I]
Method in brief: as §1

ibrutinib = compound: C=CC(=O)N1CCC[C@@H](n2nc(-c3ccc(Oc4ccccc4)cc3)c3c(N)ncnc32)C1 [ibrutinib]
Method in brief: as §1

[10] = compound: CC(=O)c1cnc2ccc(-c3cc(Cl)c(O)c(Cl)c3)nc2c1N[C@H]1CC[C@H](CN(C)C)CC1
Method in brief: as §1

ralimetinib = compound: CC(C)(C)Cn1c(N)nc2ccc(-c3[nH]c(C(C)(C)C)nc3-c3ccc(F)cc3)nc21 [ralimetinib]
Method in brief: as §1

[11] = compound: CC(C)(O)CC(=O)NCCn1ccc2ncnc(Nc3ccc(Oc4cccc(C(F)(F)F)c4)c(Cl)c3)c21
Method in brief: as §1

[12] = compound: CC(C)C1=C2N=C(C=C(N2N=C1)NCC3=CC=CC=C3)NCCCCCCN
Method in brief: as §1

[13] = compound: CC(C)C[C@@H](C=O)NC(=O)[C@H](CC(C)C)NC(=O)[C@H](CC(C)C)NC(=O)OCc1ccccc1
Method in brief: as §1

pinometostat = compound: CC(C)N(C[C@H]1O[C@@H](n2cnc3c(N)ncnc32)[C@H](O)[C@@H]1O)[C@H]1C[C@@H](CCc2nc3cc(C(C)(C)C)ccc3[nH]2)C1 [pinometostat]
Method in brief: as §1

[14] = compound: CC1=C(C(CC(=O)N1)C2=CC=C(C=C2)C(F)(F)F)C(=O)NC3=C(C=C4C(=C3)C=NN4)F
Method in brief: as §1

[15] = compound: CC1=C(C2=C(C=C1)C(=O)C3=CC=CC=C3N2CCCN)C
Method in brief: as §1

Measured: log2 fold change

ST3GAL2 (UniProt Q16842)
UniProt Q16842, sequence (Q16842 whole entry, looked up): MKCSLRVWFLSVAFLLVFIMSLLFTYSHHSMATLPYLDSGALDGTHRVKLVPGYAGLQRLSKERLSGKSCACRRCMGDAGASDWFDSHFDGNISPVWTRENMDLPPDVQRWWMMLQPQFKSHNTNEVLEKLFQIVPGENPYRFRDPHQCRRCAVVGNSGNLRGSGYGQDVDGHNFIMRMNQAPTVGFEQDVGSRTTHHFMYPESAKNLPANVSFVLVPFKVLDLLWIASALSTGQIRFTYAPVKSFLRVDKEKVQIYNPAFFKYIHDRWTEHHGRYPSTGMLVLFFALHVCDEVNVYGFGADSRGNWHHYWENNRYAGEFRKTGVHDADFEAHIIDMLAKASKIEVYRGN
inactive: erlotinib 0.032 | [1] 0.07 | [2] -0.069 | [3] 0.009 | [4] -0.085 | [5] -0.052 | [6] -0.057 | [7] 0.045 | [8] -0.024 | [9] 0.108 | IRAK-1-4 Inhibitor I -0.183 | ibrutinib -0.105 | [10] -0.115 | ralimetinib -0.009 | [11] 0.119 | [12] -0.12 | [13] 0.066 | pinometostat -0.031 | [14] -0.037 | [15] 0.046

SURF1 (UniProt Q15526)
UniProt Q15526, sequence (Q15526 whole entry, looked up): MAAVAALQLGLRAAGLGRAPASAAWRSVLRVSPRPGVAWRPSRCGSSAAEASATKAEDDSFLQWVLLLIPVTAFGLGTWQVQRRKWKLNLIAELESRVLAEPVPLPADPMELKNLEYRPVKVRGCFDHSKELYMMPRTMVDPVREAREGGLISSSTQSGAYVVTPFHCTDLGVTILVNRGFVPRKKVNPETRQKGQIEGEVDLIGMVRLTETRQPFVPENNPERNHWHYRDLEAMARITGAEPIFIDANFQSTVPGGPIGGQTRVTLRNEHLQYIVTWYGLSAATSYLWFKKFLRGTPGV
inactive: erlotinib 0.021 | [1] -0.036 | [2] 0.051 | [3] -0.026 | [4] -0.045 | [5] 0.055 | [6] 0.056 | [7] 0.017 | [8] -0.141 | [9] 0 | IRAK-1-4 Inhibitor I 0.021 | ibrutinib -0.028 | [10] 0.051 | ralimetinib -0.04 | [11] 0.036 | [12] -0.172 | [13] 0.028 | pinometostat -0.044 | [14] 0.022 | [15] 0.098

SMAD2 (UniProt Q15796)
inactive: erlotinib 0.061 | [1] 0.087 | [2] -0.065 | [3] 0.04 | [4] 0.069 | [5] -0.004 | [6] -0.05 | [7] -0.045 | [8] -0.034 | [9] 0.019 | IRAK-1-4 Inhibitor I -0.145 | ibrutinib 0.05 | [10] -0.091 | ralimetinib -0.069 | [11] -0.088 | [12] -0.015 | [13] 0.124 | pinometostat -0.125 | [14] -0.192 | [15] 0.079

SMCHD1 (UniProt A6NHR9)
UniProt A6NHR9, sequence (A6NHR9 whole entry, looked up): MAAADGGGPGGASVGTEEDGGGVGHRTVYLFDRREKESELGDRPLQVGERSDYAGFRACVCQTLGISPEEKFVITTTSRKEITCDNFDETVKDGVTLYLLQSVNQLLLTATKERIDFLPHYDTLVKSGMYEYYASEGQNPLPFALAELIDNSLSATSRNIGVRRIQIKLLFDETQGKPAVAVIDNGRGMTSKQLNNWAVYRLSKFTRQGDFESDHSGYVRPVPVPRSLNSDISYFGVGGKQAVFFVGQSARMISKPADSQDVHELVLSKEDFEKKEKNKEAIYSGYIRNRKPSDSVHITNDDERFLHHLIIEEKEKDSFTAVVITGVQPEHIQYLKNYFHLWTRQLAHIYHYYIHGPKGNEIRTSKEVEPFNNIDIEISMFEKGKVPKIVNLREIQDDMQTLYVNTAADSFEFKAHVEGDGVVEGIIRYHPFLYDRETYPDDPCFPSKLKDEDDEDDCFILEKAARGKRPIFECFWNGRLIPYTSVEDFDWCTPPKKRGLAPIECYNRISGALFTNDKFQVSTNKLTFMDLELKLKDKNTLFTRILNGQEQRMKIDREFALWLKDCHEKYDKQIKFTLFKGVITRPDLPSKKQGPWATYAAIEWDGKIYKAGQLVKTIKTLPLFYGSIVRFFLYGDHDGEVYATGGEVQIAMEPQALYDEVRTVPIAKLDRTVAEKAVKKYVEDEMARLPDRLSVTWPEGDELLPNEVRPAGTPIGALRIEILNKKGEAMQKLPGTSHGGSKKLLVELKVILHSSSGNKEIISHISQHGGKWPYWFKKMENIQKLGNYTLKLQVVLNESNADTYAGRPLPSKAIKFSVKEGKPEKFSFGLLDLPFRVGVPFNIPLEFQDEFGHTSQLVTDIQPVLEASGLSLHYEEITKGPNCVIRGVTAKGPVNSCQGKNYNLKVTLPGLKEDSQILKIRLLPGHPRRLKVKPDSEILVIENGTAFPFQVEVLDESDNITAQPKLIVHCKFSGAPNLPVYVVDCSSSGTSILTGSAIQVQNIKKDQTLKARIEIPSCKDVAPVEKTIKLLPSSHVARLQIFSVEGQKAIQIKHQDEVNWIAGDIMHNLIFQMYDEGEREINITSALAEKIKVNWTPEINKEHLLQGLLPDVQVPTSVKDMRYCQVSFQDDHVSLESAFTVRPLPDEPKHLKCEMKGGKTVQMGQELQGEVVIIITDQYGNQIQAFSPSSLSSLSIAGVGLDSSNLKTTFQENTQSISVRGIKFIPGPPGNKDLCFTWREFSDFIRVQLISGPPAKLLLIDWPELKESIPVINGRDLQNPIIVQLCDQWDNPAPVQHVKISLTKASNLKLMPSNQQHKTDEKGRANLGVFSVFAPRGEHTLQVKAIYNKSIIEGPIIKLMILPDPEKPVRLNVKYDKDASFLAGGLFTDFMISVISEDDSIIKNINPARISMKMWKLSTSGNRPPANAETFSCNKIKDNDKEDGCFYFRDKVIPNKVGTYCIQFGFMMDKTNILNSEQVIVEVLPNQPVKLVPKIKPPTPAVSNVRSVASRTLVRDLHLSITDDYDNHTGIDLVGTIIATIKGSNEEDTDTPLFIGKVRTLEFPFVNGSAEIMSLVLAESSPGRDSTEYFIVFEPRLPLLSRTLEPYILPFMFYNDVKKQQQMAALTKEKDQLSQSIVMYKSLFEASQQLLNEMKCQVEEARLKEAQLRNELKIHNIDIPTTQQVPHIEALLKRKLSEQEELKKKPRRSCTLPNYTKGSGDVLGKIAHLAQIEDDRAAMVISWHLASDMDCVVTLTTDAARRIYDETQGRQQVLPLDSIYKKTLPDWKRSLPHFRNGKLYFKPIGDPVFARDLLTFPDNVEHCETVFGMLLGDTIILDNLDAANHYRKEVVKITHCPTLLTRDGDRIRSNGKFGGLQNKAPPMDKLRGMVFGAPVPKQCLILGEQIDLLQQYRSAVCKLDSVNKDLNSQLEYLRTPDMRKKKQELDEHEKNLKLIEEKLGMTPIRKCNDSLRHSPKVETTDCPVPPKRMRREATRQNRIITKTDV
inactive: erlotinib 0.006 | [1] 0.171 | [2] -0.272 | [3] 0.043 | [4] 0.325 | [5] 0.046 | [6] -0.007 | [7] -0.422 | [8] -0.153 | IRAK-1-4 Inhibitor I -0.268 | ibrutinib -0.007 | [10] -0.344 | ralimetinib 0.108 | [11] 0.068 | [12] -0.067 | [13] 0.038 | pinometostat 0.092 | [14] -0.08 | [15] 0.406
active: [9] -0.564

TELO2 (UniProt Q9Y4R8)
UniProt Q9Y4R8, sequence (Q9Y4R8 whole entry, looked up): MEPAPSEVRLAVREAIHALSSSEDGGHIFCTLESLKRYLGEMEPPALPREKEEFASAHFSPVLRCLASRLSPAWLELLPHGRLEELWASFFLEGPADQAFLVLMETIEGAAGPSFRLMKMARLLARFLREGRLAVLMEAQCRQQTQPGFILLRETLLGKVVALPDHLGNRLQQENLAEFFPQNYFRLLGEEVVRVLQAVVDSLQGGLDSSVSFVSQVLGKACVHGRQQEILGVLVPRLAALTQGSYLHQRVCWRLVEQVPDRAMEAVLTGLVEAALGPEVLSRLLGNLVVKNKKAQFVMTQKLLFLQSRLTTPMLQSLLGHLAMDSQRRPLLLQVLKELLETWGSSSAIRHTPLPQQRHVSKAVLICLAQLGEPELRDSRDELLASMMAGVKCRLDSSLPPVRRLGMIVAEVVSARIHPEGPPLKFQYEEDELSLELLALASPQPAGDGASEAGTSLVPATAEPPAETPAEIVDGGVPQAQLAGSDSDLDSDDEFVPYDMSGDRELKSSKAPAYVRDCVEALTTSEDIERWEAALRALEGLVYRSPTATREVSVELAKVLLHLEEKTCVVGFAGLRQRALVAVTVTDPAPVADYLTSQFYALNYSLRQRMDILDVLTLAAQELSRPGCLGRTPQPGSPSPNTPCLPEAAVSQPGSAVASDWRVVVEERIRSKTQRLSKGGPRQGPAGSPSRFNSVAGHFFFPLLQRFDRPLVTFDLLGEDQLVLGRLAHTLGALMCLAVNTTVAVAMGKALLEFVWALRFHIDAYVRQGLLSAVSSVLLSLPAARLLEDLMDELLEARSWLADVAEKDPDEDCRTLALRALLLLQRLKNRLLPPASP
inactive: erlotinib 0.043 | [1] 0.102 | [2] -0.185 | [3] -0.031 | [4] -0.039 | [5] 0.019 | [6] -0.037 | [7] 0.053 | [8] 0.046 | [9] -0.076 | IRAK-1-4 Inhibitor I -0.126 | ibrutinib -0.044 | [10] 0.008 | ralimetinib 0.103 | [11] 0 | [12] -0.375 | [13] 0.049 | pinometostat 0.204 | [14] -0.015 | [15] 0.125

TFR2 (UniProt Q9UP52)
UniProt Q9UP52, sequence (Q9UP52 whole entry, looked up): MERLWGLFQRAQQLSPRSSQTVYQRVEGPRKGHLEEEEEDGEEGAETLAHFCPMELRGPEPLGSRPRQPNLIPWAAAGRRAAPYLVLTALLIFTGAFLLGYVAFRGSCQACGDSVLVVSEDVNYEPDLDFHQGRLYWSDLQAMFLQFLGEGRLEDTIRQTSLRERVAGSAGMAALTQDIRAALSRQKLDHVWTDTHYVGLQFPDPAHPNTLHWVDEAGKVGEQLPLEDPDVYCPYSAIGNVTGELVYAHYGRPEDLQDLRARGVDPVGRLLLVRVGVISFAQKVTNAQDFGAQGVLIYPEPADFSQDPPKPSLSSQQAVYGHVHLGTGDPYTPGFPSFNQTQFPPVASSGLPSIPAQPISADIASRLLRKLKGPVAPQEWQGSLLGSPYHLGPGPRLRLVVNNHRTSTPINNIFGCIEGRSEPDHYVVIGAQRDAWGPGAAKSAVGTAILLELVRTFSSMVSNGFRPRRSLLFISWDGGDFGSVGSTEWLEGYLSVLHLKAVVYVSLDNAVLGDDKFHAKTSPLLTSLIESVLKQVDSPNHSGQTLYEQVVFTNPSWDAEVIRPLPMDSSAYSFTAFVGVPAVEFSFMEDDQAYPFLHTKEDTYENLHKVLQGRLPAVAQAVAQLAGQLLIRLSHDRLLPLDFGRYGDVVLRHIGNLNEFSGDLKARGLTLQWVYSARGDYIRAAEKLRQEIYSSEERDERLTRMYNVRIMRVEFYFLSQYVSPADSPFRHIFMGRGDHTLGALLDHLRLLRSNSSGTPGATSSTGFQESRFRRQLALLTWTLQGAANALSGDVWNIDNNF
inactive: erlotinib 0.009 | [1] -0.019 | [2] -0.012 | [3] -0.015 | [4] 0.018 | [5] 0.016 | [6] -0.039 | [7] -0.023 | [8] 0.03 | [9] 0.018 | IRAK-1-4 Inhibitor I 0.018 | ibrutinib 0.008 | [10] -0.011 | ralimetinib -0.018 | [11] 0.037 | [12] -0.146 | [13] 0.02 | pinometostat 0.02 | [14] 0.02 | [15] -0.128

SLC35A1 (UniProt P78382)
UniProt P78382, sequence (P78382 whole entry, looked up): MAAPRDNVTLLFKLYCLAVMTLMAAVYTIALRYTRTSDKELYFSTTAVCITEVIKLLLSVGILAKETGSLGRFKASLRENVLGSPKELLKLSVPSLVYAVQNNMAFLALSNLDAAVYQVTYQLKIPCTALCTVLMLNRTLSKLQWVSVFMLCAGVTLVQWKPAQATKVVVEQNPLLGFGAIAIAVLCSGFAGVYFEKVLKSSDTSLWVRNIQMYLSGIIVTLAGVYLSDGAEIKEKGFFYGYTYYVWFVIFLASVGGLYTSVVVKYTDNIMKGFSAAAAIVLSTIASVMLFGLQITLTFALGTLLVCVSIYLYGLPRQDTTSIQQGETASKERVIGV
inactive: erlotinib 0.014 | [1] -0.126 | [2] 0.05 | [3] -0.008 | [4] 0.082 | [5] -0.017 | [6] -0.043 | [7] -0.061 | [8] -0.052 | [9] 0.077 | IRAK-1-4 Inhibitor I -0.057 | ibrutinib 0.119 | [10] -0.027 | ralimetinib -0.049 | [11] -0.056 | [12] 0.066 | [13] 0.007 | pinometostat -0.055 | [14] 0.059 | [15] 0.138

SULT1A1 (UniProt P50225)
UniProt P50225, sequence (P50225 whole entry, looked up): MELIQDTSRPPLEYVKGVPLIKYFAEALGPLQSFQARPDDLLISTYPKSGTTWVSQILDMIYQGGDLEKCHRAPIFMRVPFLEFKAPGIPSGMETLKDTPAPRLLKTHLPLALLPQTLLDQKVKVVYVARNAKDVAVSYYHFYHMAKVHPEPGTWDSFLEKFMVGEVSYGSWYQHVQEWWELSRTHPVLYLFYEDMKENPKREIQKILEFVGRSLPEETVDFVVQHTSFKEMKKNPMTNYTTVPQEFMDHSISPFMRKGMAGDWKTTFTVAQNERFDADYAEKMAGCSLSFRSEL
inactive: erlotinib -0.003 | [1] 0.009 | [2] 0.109 | [3] 0.381 | [5] 0.031 | [6] 0.008 | [8] -0.111 | [9] 0.012 | IRAK-1-4 Inhibitor I -0.077 | ibrutinib 0.044 | [10] -0.099 | ralimetinib -0.029 | [11] -0.104 | [12] -0.104 | [13] -0.056 | pinometostat 0.001 | [14] 0.014 | [15] 0.048
active: [4] 0.375 | [7] 0.396
